Here are results for 15 compounds from PubChem BioAssay.

Activity calls are given as the source filed them.

Assay [1] is described as follows: compound effects on lung adenocarcinoma cell viability – A549, calcein-AM fluorescence, 48 h, basal, profiling panel (AID 1162). The note with it: higher = more signal.
Assay [2] in a line: compound effects on differentiated 3T3-L1 adipocyte viability – cell-based, 3T3-L1 adipocytes, calcein-AM fluorescence, 48 h, basal, profiling panel (AID 1163). The settings on record: 3T3-L1 adipocytes viability, higher = more signal.
Assay [3] can be described thus: compound effects on hepatocellular carcinoma cell viability – HepG2, calcein-AM fluorescence, 48 h, basal, profiling panel (AID 1164). The settings on record: higher = more signal.
Assay [4] is described as follows: compound effects on multiple myeloma cell viability – MM1S, calcein-AM fluorescence, 48 h, basal, profiling panel (AID 1165).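 Also: viability of MM1S multiple myeloma cells under basal unstimulated conditions.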 The settings on record: higher = more signal.
Assay [5] in a line: calcein-AM signal in unstimulated myeloma cells – cell-based, calcein-AM fluorescence, 48 h, PK04 Diversity Set, profiling panel (AID 1166).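 Also: cells grown under basal conditions without added stimulus.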 The settings on record: RPMI8226 myeloma viability, higher = more signal.
Assay [6] can be described thus: JC-1 mitochondrial signal, unstimulated HepG2 cells – cell-based, JC-1 fluorescence, 24 h, 100 nL compound, profiling panel (AID 1167). The note with it: HepG2 mitochondrial potential, higher = more signal.
The nature of assay [7]: JC-1 mitochondrial signal, unstimulated adipocytes – cell-based, JC-1 fluorescence, 3T3-L1 adipocytes, 24 h, 100 nL compound, profiling panel (AID 1168). The note with it: JC-1 mitochondrial fluorescence, higher = more signal, called active from +8 up or from −8 down.
Assay [8] can be described thus: JC-1 mitochondrial signal, unstimulated myeloma cells – cell-based, JC-1 fluorescence, RPMI8226, 24 h, 100 nL compound, profiling panel (AID 1169). The settings on record: JC-1 mitochondrial potential fluorescence, higher = more signal.
Assay [9] can be described thus: JC-1 mitochondrial signal, unstimulated MM1S myeloma – cell-based, JC-1 fluorescence, 24 h, 100 nL compound, profiling panel (AID 1170). The settings on record: MM1S mitochondrial potential, higher = more signal.
The nature of assay [10]: resazurin metabolic signal in A549 cells – cell-based, resazurin fluorescence, 24 h, PK04 Diversity Set, profiling panel (AID 1171). The settings on record: A549 viability, higher = more signal, called active from +8 up or from −8 down. On the technique in general: Alamar Blue is a resazurin reagent that responds to reducing activity.
Also: test concentration not given here.

With `COC(=O)[C@@]1(Cc2ccc(F)cc2)[C@H]2c3cc(C(=O)N4CCCC4)n(Cc4ccc(C)o4)c3C[C@H]2CN1C(=O)c1ccccc1`, the z-score in [1] is -0.981; in assay [2] it was 0.681; in [3], -0.498; in assay [4] it was -2.99; in assay [5], -3.74; in assay [6] it was 2.32. The z-score is 0.096 (inactive) in assay [7], -0.486 in assay [8], -2.84 in [9] and -0.72 (inactive) in assay [10].

`CC(=O)NCCCC[C@@H]1NC(=O)[C@@H]2C[C@H](C(=O)NCCCCN(C)C)[C@H](c3cccc(OCCO)c3)N2C1=O`: the z-score in assay [1] was 0.0857; in assay [2] it was -0.749; in assay [3], -0.506; in assay [4] it was -0.589; in assay [5], -0.486; in assay [6], -0.085. Further, the z-score is -0.24 (inactive) in [7], -0.569 in assay [8], -0.436 in [9] and 0.604 (inactive) in [10].

In the case of `C=C(/C(=C/C[C@@H](OC(C)=O)c1ccc(OCCO)cc1)c1cnc2ccccc2c1)C(C)C`, the z-score is 2.72 in assay [1]; 1.39 in [2]; 1.25 in assay [3]; -0.924 in [4]; 0.559 in assay [5]; 2.07 in assay [6]. In addition, the z-score is -1.27 (inactive) in assay [7], -0.139 in [8], -1.17 in assay [9] and 0.685 (inactive) in assay [10].

Take `CC1CC/C=C\[C@H]2OC34C=CCN(c5ccc(Cl)cc5)C(=O)[C@H]3N(CCO)C(=O)[C@]4(C)C2C(=O)O1` (stereo not given in full): the z-score was -0.562 in assay [1]; 0.594 in assay [2]; 0.107 in [3]; 0.246 in assay [4]; 0.0105 in [5]; -0.472 in [6]. Further, the z-score was -0.54 (inactive) in [7], 0.27 in [8], 2.04 in [9] and -0.428 (inactive) in assay [10].

For the compound `COc1ccc([C@H]2OC[C@@H]3CC4(CC=CC4)C(=O)N32)cc1`, the z-score was 0.262 in assay [1]; -0.238 in assay [2]; -0.0409 in assay [3]; -0.58 in assay [4]; 0.055 in assay [5]; -0.301 in assay [6]. In addition, the z-score in assay [7] was 0.197 (inactive); in [8], -0.54; in assay [9], 0.17; in assay [10], -0.312 (inactive).

As for `O=C1O[C@H](c2ccccc2)[C@H](c2ccccc2)N2[C@H]1[C@@H](C(=O)NC[C@H](O)c1ccccc1)[C@]1(C(=O)Nc3ccccc31)[C@H]2c1ccc(OCCO)cc1`, the z-score was -0.425 in assay [1]; 1.61 in assay [2]; -1.41 in assay [3]; -2.53 in assay [4]; -3.09 in [5]; -2.29 in [6]. Moreover, the z-score in [7] was 1.95 (inactive); in [8] it was -1.21; in assay [9], -1.21; in assay [10], -0.333 (inactive).

As to `C=CCC(OC(C)=O)[C@@H]1[C@@H](N(Cc2ccc(-c3cccc(C(F)(F)F)c3)o2)C(=O)c2ccc(-c3ccccc3)cc2)c2cc(OCCCO)ccc2N1C(=O)c1ccc(-c2ccccc2)cc1` (stereo not given in full), the z-score in [1] was 0.0361; in [2], 0.114; in [3], 0.104; in assay [4], 0.365; in [5] it was -0.297; in assay [6] it was 1.25. Moreover, the z-score in assay [7] is -0.581 (inactive); in assay [8] it was 0.287; in [9], 0.872; in [10], -0.176 (inactive).

`CN(C)CCCNC(=O)[C@@]1(c2ccc([N+](=O)[O-])cc2)CC(=O)N(C2CCCCC2)[C@@H]1c1ccc(CO)cc1`: the z-score was 0.259 in assay [1]; -0.272 in assay [2]; 0.23 in assay [3]; -0.432 in assay [4]; -1.43 in assay [5]; 0.259 in assay [6]. Further, the z-score in assay [7] is 0.255 (inactive); in assay [8] it was 0.956; in assay [9] it was -0.435; in assay [10], 0.497 (inactive).

As to `COC(=O)[C@@]1(Cc2ccc(F)cc2)[C@H]2c3cc(C(=O)N(C)C)n(CC4CC4)c3C[C@H]2CN1C(=O)c1ccccc1`, the z-score in [1] was -0.654; in assay [2], 0.128; in assay [3] it was -0.0517; in assay [4], -2.21; in assay [5], -3.32; in assay [6] it was 1.41. Besides, the z-score is -0.708 (inactive) in assay [7], -0.858 in assay [8], -1.21 in assay [9] and -1.38 (inactive) in assay [10].

In the case of `[N-]=[N+]=Nc1ccccc1C[C@]1(C(N)=O)N=C(c2ccc(OCCCO)cc2)O[C@H]1c1ccccc1`, the z-score in assay [1] is 0.0914; in [2], 0.124; in [3], -0.0857; in assay [4], -1.9; in assay [5], -0.495; in assay [6], -0.543. For the same compound, the z-score was -0.387 (inactive) in assay [7], -0.265 in assay [8], -0.0874 in [9] and 0.453 (inactive) in assay [10].

In the case of `CN1C2C=C(CCCO)C(C3C(=O)N(C(N)=O)C(=O)C32)C1c1ccc(CN2CCCC2)cc1` (stereo not given), the z-score is -0.814 in assay [1]; -0.543 in assay [2]; -0.357 in [3]; 0.432 in assay [4]; -1.22 in assay [5]; -0.208 in assay [6]. Further, the z-score in [7] is -0.655 (inactive); in assay [8] it was 0.234; in assay [9], -0.137; in assay [10], 0.0528 (inactive).

On to `O=C1O[C@H](c2ccccc2)[C@H](c2ccccc2)N2[C@H]1[C@@H](C(=O)N1CCN(c3ncccn3)CC1)[C@]1(C(=O)Nc3ccc(C#CC4=CCCCC4)cc31)[C@H]2c1ccc(O)cc1`, for which the z-score in assay [1] was 0.645; in [2] it was 0.301; in assay [3] it was 0.469; in assay [4] it was -0.36; in assay [5], -1.91; in [6] it was -1.49. In addition, the z-score in [7] is 1.44 (inactive); in [8], -0.745; in assay [9], -0.75; in assay [10], -0.526 (inactive).

On to `O=C1NCC(=O)N2[C@@H]1C[C@@H](C(=O)O)[C@H]2c1cccc(OCCO)c1`, for which the z-score in [1] was 0.278; in [2], -0.856; in assay [3], 0.662; in assay [4], 0.301; in assay [5] it was 0.362; in [6] it was 2.32. In addition, the z-score in assay [7] is -0.16 (inactive); in [8], 0.529; in assay [9], -0.514; in assay [10], -0.229 (inactive).

Consider `C=CCN1C(=O)[C@]2(O[C@H](CCO)[C@@H]([Si](C)(C)c3ccc(OC)cc3)[C@@H]2C)c2cc(N3CCCCC3=O)ccc21`, for which the z-score in assay [1] was -1.25; in assay [2], 0.257; in [3], -2.15; in [4], -2.54; in assay [5] it was -3.82; in [6] it was -0.61. In addition, the z-score in [7] was -0.305 (inactive); in assay [8] it was -0.982; in [9], -1.63; in [10], -3.52 (inactive).

`C=CCN1C(=O)[C@]2(O[C@H](CCO)[C@@H]([Si](C)(C)c3ccc(OC)cc3)[C@@H]2C)c2cc(N3C(=O)c4cccc5cccc3c45)ccc21`: the z-score is -3.27 in [1]; 0.105 in assay [2]; -4.63 in assay [3]; -2.63 in assay [4]; -4.34 in assay [5]; -2.32 in assay [6]. For the same compound, the z-score in assay [7] was 0.697 (inactive); in [8] it was -0.955; in assay [9], -2.28; in assay [10], -5.26 (inactive).
